For some of these results: Measured potencies and affinities stand elsewhere.

These results are taken from ChEMBL document CHEMBL3988442, “University of Dundee, Small-Polar-MMV Screening Library” (2021).

Common to all, as to design: scale not given: direction of the effect not stated beside the values
The target of assay [1] is Protein translocase subunit SecA (Escherichia coli (strain K12)) (UniProt P10408). Put plainly: Assay to Identify E. coli SecA ATPase Inhibitors. The conditions noted are these: 30 µM. The format is functional.
In assay [2] the target is T1, Ubiquitin-activating enzyme e1, putative (Leishmania donovani (strain BPK282A1)) (UniProt E9BSI1).
T1 sequence (whole entry): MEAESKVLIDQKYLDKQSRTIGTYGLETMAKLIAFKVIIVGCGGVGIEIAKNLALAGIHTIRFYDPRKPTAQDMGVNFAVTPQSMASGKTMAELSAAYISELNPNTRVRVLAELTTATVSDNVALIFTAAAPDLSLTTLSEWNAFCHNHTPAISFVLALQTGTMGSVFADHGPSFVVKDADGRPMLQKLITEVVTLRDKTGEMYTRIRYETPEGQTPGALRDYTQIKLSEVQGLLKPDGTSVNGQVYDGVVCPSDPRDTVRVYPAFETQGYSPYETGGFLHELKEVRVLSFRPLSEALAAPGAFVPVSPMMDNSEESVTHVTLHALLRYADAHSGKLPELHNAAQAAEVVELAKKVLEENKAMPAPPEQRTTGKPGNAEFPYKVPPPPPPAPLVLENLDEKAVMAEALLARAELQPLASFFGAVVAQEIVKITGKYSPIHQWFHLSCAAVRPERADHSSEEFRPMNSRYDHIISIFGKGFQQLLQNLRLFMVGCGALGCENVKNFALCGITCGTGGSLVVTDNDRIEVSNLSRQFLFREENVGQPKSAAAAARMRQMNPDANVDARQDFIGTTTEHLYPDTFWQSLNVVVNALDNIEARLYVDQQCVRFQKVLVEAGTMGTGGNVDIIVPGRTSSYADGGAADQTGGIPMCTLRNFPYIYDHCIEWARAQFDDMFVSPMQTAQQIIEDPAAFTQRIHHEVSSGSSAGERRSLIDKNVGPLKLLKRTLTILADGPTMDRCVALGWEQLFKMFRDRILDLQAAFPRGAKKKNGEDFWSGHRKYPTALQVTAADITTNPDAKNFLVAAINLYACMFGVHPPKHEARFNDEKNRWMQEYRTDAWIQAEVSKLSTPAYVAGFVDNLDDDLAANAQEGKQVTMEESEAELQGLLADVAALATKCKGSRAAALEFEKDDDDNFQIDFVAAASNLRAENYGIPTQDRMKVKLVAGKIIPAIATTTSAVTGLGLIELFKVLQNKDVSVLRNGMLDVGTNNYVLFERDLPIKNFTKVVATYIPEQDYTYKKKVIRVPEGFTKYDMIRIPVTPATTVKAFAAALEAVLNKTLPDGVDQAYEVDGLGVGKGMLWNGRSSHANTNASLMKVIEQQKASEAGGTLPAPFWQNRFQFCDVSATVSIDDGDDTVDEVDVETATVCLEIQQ
Put plainly: Leishmania donovani Ubiquitin Activating Enzyme (LdE1). The format is functional. The conditions noted are these: 30 µM.

The target in assay [3] is AMP-activated protein kinase, AMPK (Homo sapiens) (UniProt P54646+O43741+P54619+Q9UGJ0+Q9Y478+Q13131+Q9UGI9). Put plainly: AMP-dependent Kinase enzyme assay. An in vitro enzyme assay that detects ADP turnover that is directly proportional to AMPK activity. This uses naive AMPK that is activated during the assay with MK-8722. The format is functional. The conditions noted are these: 30 µM.

The target in assay [4] is Sialic acid-binding Ig-like lectin 9 (Homo sapiens) (UniProt Q9Y336). Nature of the assay: Hs-Siglec9 ALPHAscreen SOP 20170721. The note with it: 10 µM.
For assay [5], the system named is Trypanosoma cruzi. Put plainly: Trypanosoma cruzi phosphomannomutase and mannose-1-phosphate guanylyltransferase assay. The format is functional. The note with it: 10 µM.
Assay [6] concerns the target T2, Arginase-2, mitochondrial (Homo sapiens) (UniProt P78540).
T2 sequence (whole entry): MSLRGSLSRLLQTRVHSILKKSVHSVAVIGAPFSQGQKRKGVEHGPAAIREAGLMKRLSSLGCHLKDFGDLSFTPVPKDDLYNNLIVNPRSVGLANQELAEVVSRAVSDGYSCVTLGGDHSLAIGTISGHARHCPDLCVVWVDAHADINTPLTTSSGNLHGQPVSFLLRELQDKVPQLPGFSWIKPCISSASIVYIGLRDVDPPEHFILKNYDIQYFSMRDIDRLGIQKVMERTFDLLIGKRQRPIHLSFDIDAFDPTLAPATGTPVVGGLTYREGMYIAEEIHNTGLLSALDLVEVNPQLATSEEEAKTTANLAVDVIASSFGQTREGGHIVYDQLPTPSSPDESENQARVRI
Put plainly: in vitro enzyme assay to detect the production of urea directly proportional to the activity of Arginase II. Also: in the data most compounds retested in dose-response had high values. The format is functional. The note with it: 33.3 µM.

The target of assay [7] is T3, Proteasome subunit beta (Trypanosoma cruzi) (UniProt O96673).
T3 sequence (whole entry): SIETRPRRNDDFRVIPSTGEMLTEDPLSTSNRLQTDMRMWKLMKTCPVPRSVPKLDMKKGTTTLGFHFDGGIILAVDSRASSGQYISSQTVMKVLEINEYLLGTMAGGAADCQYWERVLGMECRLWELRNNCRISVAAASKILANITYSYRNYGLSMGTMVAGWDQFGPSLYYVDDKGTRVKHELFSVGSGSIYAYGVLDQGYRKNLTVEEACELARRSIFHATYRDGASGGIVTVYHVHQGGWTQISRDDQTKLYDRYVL
Put plainly: Trypanosoma cruzi proteasome chymotrypsin-like activity (TcProtChymo) assay. Also: in the data most compounds retested in dose-response had high values. The assay is classed as functional. The note with it: 9.37 µM.

The species entered for assay [8] is Homo sapiens. Nature of the assay: To identify inhibition of the IFN signalling (Jak-Stat) pathway via expression of an eGFP reporter gene under the control of an IFN-stimulated response element (ISRE) containing MxA promoter. The assay is classed as functional. The conditions noted are these: 30 µM.
Assay [9] has as its target T4, Tyrosyl-tRNA synthetase, putative (Trypanosoma cruzi (strain CL Brener)) (UniProt Q4DSP6).
T4 sequence (whole entry): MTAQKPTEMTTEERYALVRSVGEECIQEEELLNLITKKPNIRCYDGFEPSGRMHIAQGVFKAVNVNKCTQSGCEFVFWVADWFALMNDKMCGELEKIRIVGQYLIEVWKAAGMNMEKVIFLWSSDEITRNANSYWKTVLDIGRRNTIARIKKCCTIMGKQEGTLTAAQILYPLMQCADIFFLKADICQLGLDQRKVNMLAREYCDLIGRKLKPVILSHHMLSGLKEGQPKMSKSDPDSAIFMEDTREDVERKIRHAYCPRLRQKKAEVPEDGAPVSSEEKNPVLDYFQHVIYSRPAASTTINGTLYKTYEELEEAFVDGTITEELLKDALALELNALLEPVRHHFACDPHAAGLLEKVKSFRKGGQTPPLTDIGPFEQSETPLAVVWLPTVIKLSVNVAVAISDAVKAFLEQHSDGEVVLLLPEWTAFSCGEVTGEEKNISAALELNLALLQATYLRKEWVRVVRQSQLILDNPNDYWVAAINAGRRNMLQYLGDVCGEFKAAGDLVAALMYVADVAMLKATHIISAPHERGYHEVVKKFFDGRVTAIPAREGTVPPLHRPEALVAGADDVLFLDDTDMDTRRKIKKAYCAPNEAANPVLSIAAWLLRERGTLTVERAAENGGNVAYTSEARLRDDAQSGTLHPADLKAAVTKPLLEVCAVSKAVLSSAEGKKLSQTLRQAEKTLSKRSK
Nature of the assay: Trypanosoma cruzi tyrosyl tRNA synthetase (TcYRS) _High Tyrosine SOP. Also: in the data most compounds retested in dose-response had high values. The format is functional. The note with it: 30 µM.

Assay [10] addresses T4, Tyrosyl-tRNA synthetase, putative (Trypanosoma cruzi (strain CL Brener)). Nature of the assay: Trypanosoma cruzi tyrosyl tRNA synthetase (TcYRS) SOP. The conditions noted are these: 30 µM. The format is functional.
Assay [11] concerns the target Chromo domain-containing protein 1 (Saccharomyces cerevisiae (strain ATCC 204508 / S288c) (Baker's yeast)) (UniProt P32657). Put plainly: ScCHD-1 Enzyme Inhibition Assay. Also: in the data most compounds retested in dose-response had high values. The assay is classed as functional. The conditions noted are these: 30 µM.

Chain of Sialic acid-binding Ig-like lectin 9 (Homo sapiens) (Q9Y336 whole entry): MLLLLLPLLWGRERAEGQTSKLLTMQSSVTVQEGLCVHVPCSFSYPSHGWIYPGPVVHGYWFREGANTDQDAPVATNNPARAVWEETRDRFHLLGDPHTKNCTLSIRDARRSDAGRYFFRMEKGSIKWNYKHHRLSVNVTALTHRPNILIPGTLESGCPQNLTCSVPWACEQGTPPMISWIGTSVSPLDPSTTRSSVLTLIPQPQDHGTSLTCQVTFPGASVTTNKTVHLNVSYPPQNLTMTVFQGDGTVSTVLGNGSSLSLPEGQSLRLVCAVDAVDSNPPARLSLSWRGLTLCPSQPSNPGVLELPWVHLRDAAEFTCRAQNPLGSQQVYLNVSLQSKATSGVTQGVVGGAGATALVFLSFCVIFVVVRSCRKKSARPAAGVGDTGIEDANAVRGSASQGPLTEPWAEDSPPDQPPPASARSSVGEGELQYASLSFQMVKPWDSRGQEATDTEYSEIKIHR
Chain of Protein translocase subunit SecA (Escherichia coli (strain K12)) (P10408 whole entry): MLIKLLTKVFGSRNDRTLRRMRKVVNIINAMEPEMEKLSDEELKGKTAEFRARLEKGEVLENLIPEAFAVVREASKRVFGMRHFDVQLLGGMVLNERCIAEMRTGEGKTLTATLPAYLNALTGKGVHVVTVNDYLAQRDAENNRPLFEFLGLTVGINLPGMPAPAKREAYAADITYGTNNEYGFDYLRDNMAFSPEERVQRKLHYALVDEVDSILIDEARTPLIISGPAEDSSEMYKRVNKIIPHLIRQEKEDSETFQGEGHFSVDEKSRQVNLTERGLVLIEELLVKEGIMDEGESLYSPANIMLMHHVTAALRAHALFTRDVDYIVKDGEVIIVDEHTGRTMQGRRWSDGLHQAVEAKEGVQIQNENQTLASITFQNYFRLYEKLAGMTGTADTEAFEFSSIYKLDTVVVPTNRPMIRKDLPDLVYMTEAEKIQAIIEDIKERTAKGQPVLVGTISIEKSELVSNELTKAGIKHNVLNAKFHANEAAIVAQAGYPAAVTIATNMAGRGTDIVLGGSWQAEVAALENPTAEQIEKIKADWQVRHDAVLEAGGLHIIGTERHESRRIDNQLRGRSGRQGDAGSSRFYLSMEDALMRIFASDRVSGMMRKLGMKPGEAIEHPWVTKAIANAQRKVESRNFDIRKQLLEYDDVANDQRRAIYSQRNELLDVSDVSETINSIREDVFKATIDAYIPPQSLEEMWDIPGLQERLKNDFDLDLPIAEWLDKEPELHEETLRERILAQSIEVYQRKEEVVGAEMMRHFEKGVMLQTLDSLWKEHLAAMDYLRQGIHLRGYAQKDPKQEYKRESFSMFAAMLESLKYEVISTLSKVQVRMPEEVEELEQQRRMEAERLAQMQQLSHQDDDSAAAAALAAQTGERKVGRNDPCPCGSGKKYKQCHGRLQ
Chain of Chromo domain-containing protein 1 (Saccharomyces cerevisiae (strain ATCC 204508 / S288c) (Baker's yeast)) (P32657 whole entry, the tested form may be a part): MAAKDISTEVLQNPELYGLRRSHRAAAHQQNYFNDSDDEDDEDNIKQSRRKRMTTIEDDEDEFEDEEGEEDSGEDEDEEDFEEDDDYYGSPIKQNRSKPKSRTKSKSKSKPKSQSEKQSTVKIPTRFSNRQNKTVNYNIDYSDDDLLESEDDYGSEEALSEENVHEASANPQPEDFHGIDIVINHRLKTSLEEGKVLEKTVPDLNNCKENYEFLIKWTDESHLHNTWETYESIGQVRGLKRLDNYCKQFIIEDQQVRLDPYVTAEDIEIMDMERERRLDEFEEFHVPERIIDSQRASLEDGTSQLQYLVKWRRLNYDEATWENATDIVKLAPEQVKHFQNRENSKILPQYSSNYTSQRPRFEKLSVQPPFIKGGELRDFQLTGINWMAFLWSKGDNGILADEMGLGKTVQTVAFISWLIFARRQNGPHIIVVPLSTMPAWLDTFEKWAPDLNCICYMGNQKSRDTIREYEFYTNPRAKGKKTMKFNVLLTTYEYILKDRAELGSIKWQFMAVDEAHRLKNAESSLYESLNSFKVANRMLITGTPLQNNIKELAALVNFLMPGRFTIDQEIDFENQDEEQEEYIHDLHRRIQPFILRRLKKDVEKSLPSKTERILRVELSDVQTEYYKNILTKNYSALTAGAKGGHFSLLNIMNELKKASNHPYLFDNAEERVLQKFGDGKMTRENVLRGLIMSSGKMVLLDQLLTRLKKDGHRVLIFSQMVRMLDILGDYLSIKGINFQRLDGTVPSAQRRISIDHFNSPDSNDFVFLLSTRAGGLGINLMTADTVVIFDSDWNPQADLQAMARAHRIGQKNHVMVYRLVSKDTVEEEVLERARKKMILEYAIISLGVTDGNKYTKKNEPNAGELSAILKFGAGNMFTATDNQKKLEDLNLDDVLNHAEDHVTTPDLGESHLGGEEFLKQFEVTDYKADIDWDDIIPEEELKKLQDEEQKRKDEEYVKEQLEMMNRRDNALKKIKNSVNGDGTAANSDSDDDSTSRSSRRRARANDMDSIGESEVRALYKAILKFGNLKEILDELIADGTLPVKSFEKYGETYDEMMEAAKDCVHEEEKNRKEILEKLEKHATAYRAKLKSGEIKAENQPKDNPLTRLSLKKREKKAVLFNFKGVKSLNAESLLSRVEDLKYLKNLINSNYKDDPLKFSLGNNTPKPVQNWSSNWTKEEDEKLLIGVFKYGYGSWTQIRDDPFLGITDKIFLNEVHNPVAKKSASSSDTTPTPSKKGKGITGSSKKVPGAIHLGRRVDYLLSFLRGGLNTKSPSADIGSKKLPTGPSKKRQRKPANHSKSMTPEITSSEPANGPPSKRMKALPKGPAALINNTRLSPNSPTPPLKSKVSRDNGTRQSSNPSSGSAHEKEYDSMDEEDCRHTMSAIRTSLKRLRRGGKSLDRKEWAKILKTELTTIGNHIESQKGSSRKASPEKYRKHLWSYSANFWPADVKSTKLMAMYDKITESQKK

On to `Cc1ccc(C(=O)NCCCNS(C)(=O)=O)c(=O)[nH]1`, for which the Percent Effect is -3.74% in [1]; 16.2% in assay [2]; -2.72% in [3]; 4.72% in assay [4]; 2.54% in assay [5]; 5% in assay [6]. Moreover, the Percent Effect is 22.4% in assay [7]; -1.74% in assay [8]; 10.9% in assay [9]; 18.3% in [10]; -7.91% in [11].
Turning to `CN(Cc1nnc(C2CC2)n1C)C1CCN(Cc2ccon2)C1` (stereo not drawn), the Percent Effect in assay [1] is -1.9%; in assay [2] it was 21.6%; in assay [3] it was -11.6%; in [4] it was -5.53%; in assay [5] it was -2.17%; in [6], -10%. For the same molecule, the Percent Effect is 12.6% in assay [7]; 7.46% in assay [8]; 5.42% in assay [9]; 11.1% in assay [10]; -7.81% in assay [11].
In the case of `CC(C)C(C(=O)N1CCN(c2ccncc2)CC1)n1cncn1` (stereo not drawn), the Percent Effect in [1] was -5.41%; in [2] it was 15.6%; in assay [3], -0.644%; in assay [4], 10.9%; in assay [5], 6.98%; in assay [6], -34.5%. The Percent Effect in assay [7] is 11.8%; in [8] it was 8.3%; in assay [9], 4.3%; in assay [10], 13.6%; in assay [11], -7.32%.
As for `Cc1cc(=O)n2ncnc2n1CC(O)c1cc(F)ccc1F` (stereo not drawn), the Percent Effect in assay [1] was -4.1%; in assay [2], 18.4%; in assay [3], 1.21%; in [4], -4.45%; in assay [5] it was 5.55%; in assay [6], 1.18%. In addition, the Percent Effect in assay [7] was 15.6%; in assay [8], 6.3%; in assay [9], 5.32%; in [10], 20.8%; in assay [11] it was -3.49%.
In the case of `Cc1ccccc1CN1CCN(CC(=O)Nc2cccnc2)CC1`, the Percent Effect is -3.14% in assay [1]; 15.6% in assay [2]; -360% in [3]; -1.61% in assay [4]; 6.95% in [5]; 3.58% in assay [6]. The Percent Effect in assay [7] was 11.1%; in assay [8], 12.5%; in [9], 4.76%; in assay [10], 18.8%; in [11] it was -2.58%.
On to `CCn1nc(C)c2nc(C(C)C)nc(NCCCO)c21`, for which the Percent Effect was -2.47% in assay [1]; 12% in assay [2]; 4.47% in assay [3]; 13.2% in assay [4]; 1.97% in assay [5]; 0.176% in assay [6]. For the same molecule, the Percent Effect in [7] was 12.6%; in [8], 33.7%; in assay [9], 4.23%; in assay [10], 12.8%; in assay [11], -6.99%.
Turning to `O[C@H]1CCN(Cc2ccoc2)[C@H]1Cc1cccnc1`, the Percent Effect was -6.91% in assay [1]; 0% in assay [2]; 3.99% in [3]; -6.85% in [4]; -1.16% in [5]; -54.7% in [6]. Also, the Percent Effect in [7] is 5.47%; in [8], 13.5%; in [9], 4.17%; in assay [10], 2.5%; in [11], -9.55%.
On to `c1csc(-c2nc(CNC3CCc4ncnn4C3)co2)c1` (stereo not drawn), for which the Percent Effect in assay [1] was -3.96%; in assay [2], 7.79%; in assay [3], -1.01%; in assay [4], 1.84%; in assay [5], -5.24%; in assay [6], 2.13%. For the same molecule, the Percent Effect in assay [7] was 4.22%; in assay [8], 20.4%; in assay [9] it was 2.91%; in assay [10], 9.76%; in assay [11], -4.74%.
